Laboratory results published in PubChem BioAssay (Tox21).
Results filed as inconclusive are left out. Activity calls are given as the source filed them. Unless noted, the call rests on the fitted dose curve.

Experiments:
[1] = Nuclear factor erythroid 2-related factor 2/antioxidant responsive element (Nrf2/ARE) small molecule agonists: qHTS cell viability counter screen in human keratinocytes (AID 1919968; active means well fitted curve in the direction sought with a large enough effect in the repeat runs; an effect the other way counts as inactive or inconclusive; further: nearly all actives have a fitted effect of over 55% in size; further: potency means the concentration at half of the fitted maximal effect)
Outline: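 Stably transfected HaCaT (KeratinoSens), 1,500/well. Test agents in DMSO were applied for 23 h, 37 C/5% CO2. CellTiter-Fluor was incubated 1 h before the fluorescence read.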

[2] = Nuclear factor erythroid 2-related factor 2/antioxidant responsive element (Nrf2/ARE) small molecule agonists: luciferase reporter gene qHTS assay in human keratinocytes (AID 1919969); further: nearly all actives have a fitted effect of over 35% in size; further: potency means the concentration at half of the fitted maximal effect
[3] = target: Gonadotropin-releasing hormone receptor (Homo sapiens) (UniProt P30968); assay: Human gonadotropin-releasing hormone receptor (GnRHR) small molecule agonists, calcium flux assay in GnRHR-HEK293 cells (AID 1920063); further: nearly all actives have a fitted effect of over 35% in size
Gonadotropin-releasing hormone receptor (Homo sapiens), sequence (P30968 whole entry, looked up): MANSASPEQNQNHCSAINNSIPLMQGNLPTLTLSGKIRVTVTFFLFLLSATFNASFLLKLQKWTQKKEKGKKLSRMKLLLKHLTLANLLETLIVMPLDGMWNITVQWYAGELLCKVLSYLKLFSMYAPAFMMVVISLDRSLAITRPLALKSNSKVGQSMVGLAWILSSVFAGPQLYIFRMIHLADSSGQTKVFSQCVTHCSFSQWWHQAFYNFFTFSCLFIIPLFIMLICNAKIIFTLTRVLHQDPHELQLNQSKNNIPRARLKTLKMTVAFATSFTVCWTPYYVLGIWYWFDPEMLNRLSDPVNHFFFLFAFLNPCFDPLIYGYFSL
Outline: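 Stable human GnRHR HEK293 line. 18 h plating, then calcium dye for 1 h at 37 C. Agonist-mode compound addition from DMSO stocks; fluorescence monitored 3 min.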

[4] = target: KiSS-1 receptor (Homo sapiens) (UniProt Q969F8); assay: Human kisspeptin (KISS1R) small molecule agonists, calcium flux assay in KISS1R-HEK293 cells (AID 1920064; active means well fitted curve in the direction sought with a large enough effect in the repeat runs; an effect the other way counts as inactive or inconclusive)
KiSS-1 receptor (Homo sapiens), sequence (Q969F8 whole entry, looked up): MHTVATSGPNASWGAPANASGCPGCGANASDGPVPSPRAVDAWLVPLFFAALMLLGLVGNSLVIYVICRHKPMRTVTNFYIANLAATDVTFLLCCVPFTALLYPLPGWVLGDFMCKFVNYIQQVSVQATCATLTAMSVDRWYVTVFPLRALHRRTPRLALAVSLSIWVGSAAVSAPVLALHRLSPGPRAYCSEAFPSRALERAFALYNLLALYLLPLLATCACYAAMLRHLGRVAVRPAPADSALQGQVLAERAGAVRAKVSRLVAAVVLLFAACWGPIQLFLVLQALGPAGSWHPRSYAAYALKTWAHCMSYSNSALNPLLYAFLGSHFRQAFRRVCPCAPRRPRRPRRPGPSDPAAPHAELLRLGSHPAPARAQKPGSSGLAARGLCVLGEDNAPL
Outline: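 After overnight (18 h) culture at 37 C/5% CO2, human KISS1R-HEK293 cells received calcium dye for 1 h, then test compound; emission at 540 nm (excitation 480 nm) was tracked for 3 min.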

[5] = G protein-coupled receptor (GPCR) small molecule agonists, calcium flux assay: HEK293 wild type cell line counter screen (AID 1920065)
Outline: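 Following 18 h incubation at 37 C/5% CO2, plates got calcium dye for 1 h; compounds, ATP or DMSO were then pinned in and fluorescence followed kinetically (480/540 nm).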

[6] = p53 small molecule agonists, cell-based qHTS assay with rat liver microsomes (AID 1963578)
Outline: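 Agonist mode in p53RE-bla reporter cells, with compounds co-incubated 16 h at 37 C alongside 0.5 mg/mL rat liver microsomes and 0.5 mg/mL NADPH (final), followed by a 2 h LiveBLAzer detection step.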

[7] = p53 small molecule agonists, cell-based qHTS assay with human liver microsomes: qHTS cell viability counter screen (AID 1963579); further: nearly all actives have a fitted effect of over 45% in size
Outline: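 Metabolically activated exposure: compounds, human liver microsomes and NADPH (0.5 mg/mL final apiece) were added to p53RE-bla cells seeded 5 h earlier, left 16 h at 37 C, and then assessed for viability by CellTiter-Glo luminescence.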

[8] = p53 small molecule agonists, cell-based qHTS assay with rat liver microsomes: qHTS cell viability counter screen (AID 1963580); further: nearly all actives have a fitted effect of over 45% in size
Outline: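 Cytotoxicity counter screen: intracellular ATP read by CellTiter-Glo luminescence in the p53 reporter wells. HCT-116 p53RE-bla cells were treated for 16 h at 37 C alongside rat liver microsomes and NADPH, each 0.5 mg/mL final.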

[9] = p53 small molecule agonists, cell-based qHTS assay: qHTS cell viability counter screen (AID 1963581); further: nearly all actives have a fitted effect of over 45% in size
Outline: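 qHTS counter screen: 16 h compound exposure at 37 C of p53RE-bla HCT-116 cells (4,000 per well, seeded 5 h prior), cell viability by ATP luminescence.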

[10] = p53 small molecule agonists, cell-based qHTS assay (AID 1963582; active means well fitted activation curve with a large enough effect in the signal ratio in the repeat runs, not every such curve was filed as active; the % refers to the signal ratio)
Outline: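 Measured: fluorescence from cleaved LiveBLAzer substrate. System: p53RE-bla cells, 16 h compound treatment at 37 C, 2 h substrate step at room temperature.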

[11] = target: 5-hydroxytryptamine receptor 2A (Homo sapiens) (UniProt P28223); assay: 5-hydroxytryptamine receptor 2A (HTR2A) small molecule agonists, cell-based qHTS assay (AID 1963587); further: nearly all actives have a fitted effect of over 30% in size; further: potency means the concentration at half of the fitted maximal effect
5-hydroxytryptamine receptor 2A (Homo sapiens), sequence (P28223 whole entry, looked up): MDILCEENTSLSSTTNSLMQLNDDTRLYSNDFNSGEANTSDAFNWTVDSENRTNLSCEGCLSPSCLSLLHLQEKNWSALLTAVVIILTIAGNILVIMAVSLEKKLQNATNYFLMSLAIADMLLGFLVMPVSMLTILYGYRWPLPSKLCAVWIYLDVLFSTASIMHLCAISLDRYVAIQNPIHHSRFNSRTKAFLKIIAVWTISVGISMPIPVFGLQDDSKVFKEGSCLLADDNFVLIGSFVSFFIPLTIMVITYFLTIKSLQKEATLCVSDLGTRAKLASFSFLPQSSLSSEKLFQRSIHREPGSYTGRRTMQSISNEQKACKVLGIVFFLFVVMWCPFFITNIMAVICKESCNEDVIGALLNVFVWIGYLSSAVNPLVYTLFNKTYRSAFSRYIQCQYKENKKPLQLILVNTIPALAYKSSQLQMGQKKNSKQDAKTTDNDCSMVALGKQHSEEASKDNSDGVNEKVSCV
Outline: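 Kinetic calcium-flux fluorescence (2 min, 1 sec intervals) after compound addition in agonist mode. HTR2A-CHO cells were cultured 18 h, then dye-loaded 1 h at 37 C.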

[12] = target: Muscarinic acetylcholine receptor M1 (Homo sapiens) (UniProt P11229); assay: Cholinergic receptor muscarinic 1 (CHRM1) small molecule antagonists, cell-based qHTS assay (AID 1963588); further: nearly all actives have a fitted effect of over 40% in size; further: potency means the concentration at half of the fitted maximal effect
Muscarinic acetylcholine receptor M1 (Homo sapiens), sequence (P11229 whole entry, looked up): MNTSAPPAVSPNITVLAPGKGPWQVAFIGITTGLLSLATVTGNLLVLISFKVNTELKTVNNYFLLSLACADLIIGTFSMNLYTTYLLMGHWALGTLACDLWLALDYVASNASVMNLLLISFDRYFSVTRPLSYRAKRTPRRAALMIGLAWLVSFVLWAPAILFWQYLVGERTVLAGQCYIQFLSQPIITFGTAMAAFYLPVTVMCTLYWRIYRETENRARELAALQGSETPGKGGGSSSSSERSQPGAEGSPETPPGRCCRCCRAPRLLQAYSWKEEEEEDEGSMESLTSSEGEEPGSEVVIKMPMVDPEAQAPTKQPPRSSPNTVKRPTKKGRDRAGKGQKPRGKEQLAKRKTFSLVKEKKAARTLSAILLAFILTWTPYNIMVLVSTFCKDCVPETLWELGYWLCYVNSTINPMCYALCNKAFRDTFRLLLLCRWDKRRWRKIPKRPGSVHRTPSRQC
Outline: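 Compounds were tested at 15 concentrations in three independent runs. Dye-loaded CHRM1-CHO cells were exposed 5 min at room temperature before stimulation by acetylcholine added at 50nM. Intracellular calcium was read kinetically on FDSS for 3 min.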

[13] = target: Muscarinic acetylcholine receptor M1 (Homo sapiens) (UniProt P11229); assay: Cholinergic receptor muscarinic 1 (CHRM1) small molecule agonists, cell-based qHTS assay (AID 1963589); further: nearly all actives have a fitted effect of over 35% in size
Outline: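 Kinetic fluorescence (1 s intervals) of calcium-sensitive dye in human M1 CHO cells after compound addition; cells pre-incubated 18 h at 37 C/5% CO2 and dye-loaded 1 h.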

[14] = cAMP Responsive Elements (CRE) small molecule agonists, cell-based qHTS assay (AID 1963590)
Outline: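 Test agents in DMSO were incubated 3 h at 37 C/5% CO2 with CRE-bla HEK 293T cells seeded 18 h earlier; LiveBLAzer B/G FRET substrate was added and read after 2 h at room temperature.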

[15] = target: Beta-2 adrenergic receptor (Homo sapiens) (UniProt P07550); assay: Adrenergic beta2 receptor (ADRB2) small molecule antagonists, cell-based qHTS assay (AID 1963592); further: series mostly up to about 92 µM; nearly all actives have a fitted effect of over 50% in size
Beta-2 adrenergic receptor (Homo sapiens), sequence (P07550 whole entry, looked up): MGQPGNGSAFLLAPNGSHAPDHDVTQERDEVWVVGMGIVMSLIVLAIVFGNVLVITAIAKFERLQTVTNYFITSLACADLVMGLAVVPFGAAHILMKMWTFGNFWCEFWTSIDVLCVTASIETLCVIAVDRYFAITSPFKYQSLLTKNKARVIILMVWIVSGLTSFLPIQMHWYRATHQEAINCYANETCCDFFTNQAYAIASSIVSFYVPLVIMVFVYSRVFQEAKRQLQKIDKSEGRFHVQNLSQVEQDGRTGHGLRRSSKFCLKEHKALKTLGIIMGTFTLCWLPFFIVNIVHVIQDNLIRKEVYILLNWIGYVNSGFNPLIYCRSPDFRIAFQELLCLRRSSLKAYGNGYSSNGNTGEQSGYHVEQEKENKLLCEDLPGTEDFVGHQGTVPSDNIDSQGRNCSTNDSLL
Outline: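 Assay format: CHO-ADRB2 cells, 18-20hr seeding at 37C/5% CO2, then compound plus 1nM isoproterenol agonist mix for 0.5hr RT. Homogeneous time-resolved fluorescence cAMP detection after 1hr, expressed as 665/615 nm ratio.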

[16] = target: D(2) dopamine receptor (Homo sapiens) (UniProt P14416); assay: Dopamine D2 receptor (DRD2) small molecule agonists, cell-based qHTS assay (AID 1963594); further: nearly all actives have a fitted effect of over 35% in size
D(2) dopamine receptor (Homo sapiens), sequence (P14416 whole entry, looked up): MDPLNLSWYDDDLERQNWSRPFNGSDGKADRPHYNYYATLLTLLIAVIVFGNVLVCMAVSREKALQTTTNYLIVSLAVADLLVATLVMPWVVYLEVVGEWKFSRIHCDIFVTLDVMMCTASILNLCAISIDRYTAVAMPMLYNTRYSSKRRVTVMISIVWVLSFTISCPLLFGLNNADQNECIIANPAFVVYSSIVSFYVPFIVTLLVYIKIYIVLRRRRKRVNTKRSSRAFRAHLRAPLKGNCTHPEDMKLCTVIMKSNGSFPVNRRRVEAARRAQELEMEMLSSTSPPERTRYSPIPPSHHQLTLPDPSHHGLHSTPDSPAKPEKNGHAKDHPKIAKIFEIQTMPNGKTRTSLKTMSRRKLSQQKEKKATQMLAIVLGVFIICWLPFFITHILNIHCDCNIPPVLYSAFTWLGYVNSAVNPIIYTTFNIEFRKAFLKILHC
Outline: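 cAMP accumulation in DRD2-HEK293 cells measured by HTRF after 1 h detection; compounds added 10 min before NKH477 (200nM […]) forskolin-analogue stimulation, 30 min at room temperature, with Ro20-1724 present at 0.1 mM final.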

[17] = target: D(2) dopamine receptor (Homo sapiens) (UniProt P14416); assay: Dopamine D2 receptor (DRD2) small molecule antagonists, cell-based qHTS assay (AID 1963595; active means well fitted inhibition curve with a large enough effect in the signal ratio in the repeat runs, with a control signal flat; the % refers to the signal ratio)
Outline: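 Readout: HTRF cAMP, cAMP-d2 competing with cellular cAMP for anti-cAMP cryptate, read after 1 h. Cells: DRD2-HEK293. Conditions: 0.1 mM Ro20-1724, 12 nM quinpirole, 200 nM NKH477, 30 min RT.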

[18] = target: 5-hydroxytryptamine receptor 2A (Homo sapiens) (UniProt P28223); assay: 5-hydroxytryptamine receptor 2A (HTR2A) small molecule antagonists, cell-based qHTS assay (AID 1963586); further: nearly all actives have a fitted effect of over 45% in size; further: potency means the concentration at half of the fitted maximal effect
Outline: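 CHO cells stably expressing human HTR2A were plated for 18 h at 37 C, then loaded with calcium dye for 1 h. Compounds were preincubated 5 min at room temperature before DOI (4 nM solution) was added. Kinetic fluorescence was read for 3 min.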

[19] = cAMP Responsive Elements (CRE) small molecule antagonists, cell-based qHTS assay (AID 1963591; active means well fitted inhibition curve with a large enough effect in the signal ratio in the repeat runs, not every such curve was filed as active; the % refers to the signal ratio)
Outline: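 Reporter line CRE-bla HEK 293T in dialyzed-FBS DMEM; cells preincubated 18 h, treated 3 h with compound plus NKH477 (0.25 uM final); LiveBLAzer FRET, 2 h RT.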

Measured: Potency

COCCOC(=O)C1=C(C)NC(C)=C(C(=O)OC/C=C/c2ccccc2)C1c1cccc([N+](=O)[O-])c1 (stereo not drawn)
not listed: [18] | [19]
inactive: all other assays above

C=COCC(C)C
not listed: [10] | [14]
inactive: all other assays above

O=C(Nc1ccc([N+](=O)[O-])cc1)Nc1ccc([N+](=O)[O-])cc1
not listed: [18]
inactive: all other assays above

CN(C)CCc1c[nH]c2ccc(C[C@H]3COC(=O)N3)cc12
active: [11] 8.49 µM
not listed: [18]
inactive: all other assays above

CCCCCCCCCCCCCCCCOP(=O)([O-])OCC[N+](C)(C)C
not listed: [12]
inactive: all other assays above

COC(=O)NN
not listed: [16] | [18] | [19]
inactive: all other assays above

CN=C(N)NC(=O)Nc1c(C)cccc1C
active: [11] 6.74 µM
not listed: [17] | [18]
inactive: all other assays above

O=c1c(O)c(O)c1=O
not listed: [9] | [14]
inactive: all other assays above

NNc1nc(-c2ccc([N+](=O)[O-])cc2)cs1
active: [1] 30.6 µM | [2] 30.6 µM
not listed: [10] | [14] | [15] | [16] | [19]
inactive: all other assays above

OC(CCN1CCCCC1)(c1ccccc1)c1ccccc1
not listed: [12]
inactive: all other assays above

NCC1CCC(C(=O)Oc2ccc(CCC(=O)O)cc2)CC1 (stereo not drawn)
not listed: [11] | [12] | [13] | [18]
inactive: all other assays above

CCN(CC)CCOC(=O)C(c1ccccc1)c1ccccc1
active: [18] 7.29 µM | [12] 0.0103 µM
not listed: [11] | [17]
inactive: all other assays above

CC[N+](CC)(CC)CCOc1cccc(OCC[N+](CC)(CC)CC)c1OCC[N+](CC)(CC)CC
not listed: [11] | [12] | [13] | [18]
inactive: all other assays above

COc1cc(C(=O)NC2CCCNC2)cc(OC)c1OC (stereo not drawn)
not listed: [10] | [11] | [12] | [13] | [18]
inactive: all other assays above

CCCCc1ccc(N)cc1
not listed: [10] | [12]
inactive: all other assays above
